Inconclusive results are not listed. Values without a mark were called inactive. The call rests on the fitted dose curve; in most records, active means well fitted inhibition curve with a large enough effect; inconclusive means small, poorly fitted or top-dose-only effect; inactive means flat fitted curve, though single readings scatter.
The compounds below were run against Calcium and integrin-binding protein 1 (Homo sapiens) (UniProt Q99828) (assay: Primary qHTS for Identification of Calcium Integrin Binding Protein 1 (CIB1) Competitor (AID 1508620; further: top concentration of the series differs between compounds)). Conditions: CIB1-GST / FITC-alphaIIb peptide fluorescence polarization; series mostly up to 114 µM; activity change, negative = inhibition: at the top concentration.
Chain of Calcium and integrin-binding protein 1 (Homo sapiens) (Q99828 whole entry, looked up): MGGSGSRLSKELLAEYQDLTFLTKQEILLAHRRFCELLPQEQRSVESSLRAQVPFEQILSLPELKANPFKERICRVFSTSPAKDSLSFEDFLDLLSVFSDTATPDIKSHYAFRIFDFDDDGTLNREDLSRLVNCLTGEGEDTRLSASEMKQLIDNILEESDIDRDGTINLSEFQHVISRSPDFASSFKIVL
Procedure, shortened: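 Fluorescence polarization competition: GST-tagged CIB1 (1 uM final) preincubated with compound 15 min at room temperature, then FITC-labelled alphaIIb peptide (100 nM final) added. After 15 min at room temperature, polarization read at Ex 480/Em 540.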
On the % scale 0 is the no-effect control and ±100 the full control effect.

| Compound | activity change, negative = inhibition [%] |
| --- | --- |
| O=C(Nc1nc(Nc2cc(F)cc(F)c2)nc(NC2CCCC2)n1)OCc1ccccc1 | -2.55 |
| Cc1nnc(-c2ccccc2)n1CCCn1ccnc1 | 0.0894 |
| COc1cccc(C2c3c(ncn(-c4ccccc4C)c3=N)Oc3ccc4ccccc4c32)c1 (centres undefined) | 5.84 |
| CN(C)c1ccccc1-c1csc(N2CCC(C(N)=O)CC2)n1 | -0.412 |
| O=C(CSc1ccccc1)Nc1nnc(COc2ccc(Cl)cc2)s1 | 4.63 |
| COc1ccc(CCNC(=O)Cn2nc(-c3ccc(C)cc3)ccc2=O)cc1OC | -2.76 |
| CC(C)c1ccccc1-c1ncc(F)c(NCc2ccc(-n3ccnn3)cc2)n1 | 5.11 |
| CC(C)(C)c1ccc(CSc2nc3ncc(Br)cc3[nH]2)cc1 | 0.596 |
| CC(=O)Nc1sc2c(c1-c1ccc3nonc3c1)CCNC2 | -3.99 |
| O=c1c2ccc(C(F)(F)F)cc2nc2sc(Nc3ccc4c(c3)CCC4)nn12 | 6.94 |
| Cc1noc(C)c1-c1ccc2ncnc(NCc3ccc(-c4ccccc4)cc3)c2c1 | 4.23 |
| COc1ccc(C2Nc3ccccc3C(=O)N2Cc2ccccc2)cc1COc1c(C)cc(NC(C)=O)cc1C (centres undefined) | -0.44 |
| CCOC(=O)c1ccc(-n2c(C)cc(-c3nnc4n3CCCCC4)c2C)cc1 | 1.22 |
| Cc1cc(C)n2ncc(C(=O)Nc3ccc4c(c3)OCCO4)c2n1 | 2.7 |
| O=C(Nc1ccc(N2CCOCC2)c(C(F)(F)F)c1)Nc1nnc(-c2ccncc2)s1 | -0.369 |
| COc1ccc(C2Nc3ccccc3C(=O)N2CCO)cc1COc1ccc(NC(C)=O)cc1 (centres undefined) | 5.2 |
| Cc1cc(C)nc(NC(=S)N2CCN(c3cc(Cl)c(Cl)cc3Cl)CC2)c1 | -8.14 |
| Cc1ccc(-c2ccc(=O)n(CC(=O)NCCC3CC3)n2)cc1 | 3.65 |
| CC(=O)c1ccccc1-c1ncc(C)c(NCC2CCN(c3cccnc3)CC2)n1 | 7.27 |
| COc1ccnc(NC(=S)N2CCN(c3ccc(Cl)cc3Cl)CC2)c1 | -10.9 |

| Compound | activity change, negative = inhibition [%] |
| --- | --- |
| COc1ccc2ncnc(NCC3CCCO3)c2c1-c1ccc2c(c1)OCO2 (centres undefined) | -3.78 |
| COc1ccccc1/C=C/C(=O)NCCc1nc2ccccc2n1CCOc1ccc(C)cc1 | 11.2 |
| Cc1cnc(-c2ccccc2C(C)C)nc1NCc1ccc(-c2nn[nH]n2)cc1 | -6.12 |
| O=c1c2ccc([N+](=O)[O-])cc2nc2sc(Nc3ccc4c(c3)CCC4)nn12 | 3.39 |
| CC(=O)Nc1sc2c(c1-c1cccc3c1sc1ccccc13)CCNC2 | 9.6 |
| CCCCN(C)C(=O)Cn1nc(-c2cncnc2)ccc1=O | -0.916 |
| O=C1c2ccccc2C(=O)N1c1cccc2ccncc12 | -3.22 |
| CC(=O)c1cccc(-c2csc(N3CCC(C(N)=O)CC3)n2)c1 | -2.67 |
| Fc1cc(Nc2nc(-c3ccncc3)nc3ccccc23)ccc1-c1ccnc(C(F)(F)F)c1 | 8.08 |
| CC(=O)N1CCN(C(=S)Nc2cc(C)ccn2)CC1 | -6.92 |
| N#Cc1ccc(NS(=O)(=O)c2ccc3c(c2)CCC(=O)N3)cc1 | -1.8 |
| FC(F)(F)c1cccc(N2CCN(C(=S)Nc3cccnc3)CC2)c1 | 0.253 |
| CC(=O)C1CCN(c2ncc(-c3cccc(N(C)C)c3)s2)CC1 | -3.96 |
| CCOC(=O)c1ccoc1-c1ccc2ncnc(NCc3ncc[nH]3)c2c1 | -1.65 |
| COc1ccc(C(=O)Nc2ccc(-c3nc4ccccc4[nH]3)cc2)cc1C(F)(F)F | 3.33 |
| CC(C)c1ccccc1-c1nc2c(c(NCc3ccc(-c4cccnc4)cc3)n1)CNC2 | -1.1 |
| CC(C)(NC(=O)Nc1ccccc1Cl)C(=O)N1CCC(C(=O)O)CC1 | -6.52 |
| Cc1cnc(-c2ccccc2C(C)C)nc1NCc1ccc(-c2cccc(S(N)(=O)=O)c2)cc1 | 6.54 |
| COc1ccc(-c2nnc3n2N=C(c2cc(OC)ccc2OC)CS3)cc1 | 2.13 |

Reference: PubChem BioAssay (NCATS)
